Most compounds without a hit are left out; they make up all but 20% or so of the library.
Shiga toxin inh – Shiga toxin inhibition | hit rate 9.2% among 290,000 | Vero cells, Shiga toxin protein synthesis inhibition reporter | inhibition, % at 38.7 µM | AID 2315; in the data active = inhibition mostly above about 28%, no sharp cut-off; inactive = mostly below about 43%; note: 0% is about no effect
Pf growth 48h – P. falciparum growth inhibition at 48 hours (one generation); hit rate 5.9% among 310,000; Potency, µM (top dose mostly 28.7 µM), for the others: at the top dose activity change, negative = inhibition, actives largely listed as inhibitors; P. falciparum luciferase growth in erythrocytes, 48 h; note: potency is the fitted concentration of half-maximal effect; % is set by controls: 0 for no effect and ±100 for the full control effect
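Erythrocytes infected with P. falciparum carrying an integrated firefly luciferase reporter (2% hematocrit, 0.1% parasitemia final) were exposed to compounds in RPMI 1640 with 0.5% Albumax at 37 C, 5% CO2. Growth inhibition was scored as reduced luminescence.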
CHX counter – affects cycloheximide protein synthesis inhibition readout, counter-screen. cell reporter, cycloheximide protein synthesis inhibition counterscreen. hit rate 12% among 300,000. max response, %. AID 2314; in the data active = max response mostly above about 13%, no sharp cut-off; inactive = mostly below about 14%; note: read at 38.3 µM for the half of the compounds with a filed dose; 0% is about no effect
Pf growth 96h – P. falciparum growth inhibition at 96 hour, primary screen for plastid delayed-death inhibitors. P. falciparum luciferase reporter growth, 96 h. Potency, µM (highest dose often 28.7 µM), for the others: top-dose activity change, negative = inhibition, most hits filed as inhibitors. hit rate 6.9% among 320,000. AID 504834; note: potency is the fitted concentration of half-maximal effect; % is set by controls: 0 for no effect and ±100 for the full control effect
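96 h incubation, 37 C, 5% CO2, of luciferase-reporter P. falciparum-infected RBCs (2% hematocrit, 0.05% parasitemia final) with test compounds; endpoint luminescence.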
HCMV inh – inhibitors of human cytomegalovirus; HFF cells, HCMV-luciferase reporter, 72 h; stronger effect = lower value; activity change, negative = inhibition, % at 57.5 µM; hit rate 4.5% among 410,000; in the data active = activity change below about -60%; inconclusive = no clear call, values can overlap the other calls; inactive = above about -39%; note: % is set by controls: 0 for no effect and ±100 for the full control effect
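Steps: HFFs plated, 16 h 37C; compounds added; HCMV-luciferase added to MOI 1 PFU/cell; 72 h 37C; OneGlo reagent, 5 min room temperature; luminescence read, normalized to controls.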
Numbers without * were called inactive; ? = inconclusive; · = no result shown; [ ] = another dose, or the depositor's remark. Unless noted, calls come from the whole dose curve; as a rule, active = well fitted inhibition curve with a large enough effect; inconclusive = small, poorly fitted or top-dose-only effect, or another doubt; inactive = no such curve, though single readings can be large or run the other way.

SMILES | Shiga toxin inh | Pf growth 48h | CHX counter | Pf growth 96h | HCMV inh
CCc1ccc(C(=O)OCC(=O)c2c(N)n(CC(C)C)c(=O)n(C)c2=O)cc1 | 31.3 | ? | 5.2 | 13.1µM* | -64.8*
Cc1cc(NC(=O)c2ccco2)ccc1NC(=O)c1ccco1 | 70.7* | 45.3% | 22.2 | 88.2% | 7.9
O=C(NNc1c2ccccc2nc2ccccc12)c1ccccc1O | 27.4 | ? | 24.9* | 10.4µM* | -21.7
c1ccc2c(-c3ccc(OCCN4CCCCC4)cc3)c(-c3ccsc3)sc2c1 | · | · | · | · | -23.3
O=C(O)c1cccc(Nc2nc(Nc3ccccc3)nc(N3CCCC3)n2)c1 | -9.0 | 3.0% | -1.6 | 31.0% | -7.5
Cc1ccc(S(=O)(=O)N/N=C\c2cn(-c3ccccc3)nc2-c2ccccc2)cc1 | 30.7 | 56.3% | 19.7* | 3.1% | -13.6
N#CC(Sc1ccccn1)c1ccc(Cl)cc1Cl (stereo not given) | -2.8 | ? | 10.5 | ? | -33.4
Cc1[nH]cnc1C(=O)N/N=C/c1c(Cl)cccc1Cl | 45.9 | 45.4% | 36.0* | 22.5% | 27.0
CCCCn1c(=O)c(C=Nc2ccc(Cl)cc2)c(O)n(Cc2ccco2)c1=O | -11.9 | 8.28µM* | -3.5 | 9.28µM* | 27.1
COc1cccc(Nc2ncnc3ccccc23)c1 | 98.7* | 216.8% | 30.5* | · | -9.6
CCC(=O)Nc1c(C#N)c2nc3ccccc3nc2n1C1CCCCC1 | -12.6 | ? | -2.4 | ? | -14.3
COc1cc(NC(=O)C2Cc3ccccc3CN2S(C)(=O)=O)cc(OC)c1 (stereo not given) | -3.7 | 0.0% | 1.7 | 1.85µM* | -5.1
COc1ccc(S(=O)(=O)Cc2ccc(C(=O)N3CCN(c4cc(C)ccc4C)CC3)o2)cc1 | -4.8 | 6.6% | 14.4* | 4.65µM* | -37.4
Cc1nc2cc(C(=O)OCC(=O)Nc3ccc(C#N)cc3)ccc2n1-c1ccccc1 | 22.9 | -21.6% | 13.7 | ? | -19.3
COc1ccc(OC)c(/C=N/OC(=O)Nc2ccc(Cl)cc2)c1 | 11.3 | 2.4% | 4.1 | ? | 75.5
Cc1ccc(C)c(NC(=S)NNC(=O)c2sccc2C)c1 | 120.7* | 14.0% | 28.8* | 6.6%[5.75 µM] | 29.2
CC1(C(=O)Nc2ccc(Cl)c(Cl)c2)CCN1C(=O)CC1CCCC1 (stereo not given) | · | · | · | · | -22.7
COc1ccc(C)cc1NC(=O)CN1CCN(C/C=C/c2ccccc2)CC1 | -18.4 | ? | -0.2 | · | 13.4
Cc1ccccc1CN1CCNC1=O | 15.1 | 9.28µM* | 3.8 | 25.5% | 8.0
COc1ccc(NC(=O)C(OC(=O)c2cnccn2)c2ccccc2)cc1Cl (stereo not given) | 53.1 | 2.2% | 17.4* | -25.4% | 38.1
CCOC(=O)C1(CC2CC2)CCN(Cc2cn(C)c3ccccc23)CC1 | 17.8 | ? | -4.4 | -2.9% | ?
COc1ccccc1CNC(=O)C1CCN(S(=O)(=O)c2ccc3c(c2)C(C)(C)C(=O)N3C)CC1 | -1.6 | ? | -2.1 | ? | -8.7
CCn1nc(C)c(CNC(=O)c2cc(COc3ccc(C)nc3)on2)c1C | -2.9 | -4.2% | -1.4 | 0.2% | -24.4
C/C(=N\NC(=O)c1ccc(CSc2nncn2C)cc1)c1ccc(C#N)cc1 | -9.4 | ? | -1.3 | ? | 6.7
CCc1nnc(NC(=O)CCc2ccccc2OC)s1 | 19.0 | 0.4% | -1.9 | 1.7% | 25.5
SMILES | Shiga toxin inh | Pf growth 48h | CHX counter | Pf growth 96h | HCMV inh
CCOCCOc1cccc(C(=O)NC(C)c2ccc3ccccc3c2)c1 (stereo not given) | -5.3 | -12.0% | -2.3 | ? | -8.2
O=C(Nc1ccncc1)C1COc2ccccc2O1 (stereo not given) | 49.4 | 20.6% | 11.5* | ? | -25.4
O=C(/C=C/Nc1ccc([N+](=O)[O-])cc1Br)c1cccc2ccccc12 | 42.4 | 204.1% | 20.0* | 400.0% | 91.1
CCN(CC)CCNC(=O)CNC(=O)c1nn(-c2ccc(OC)c(OC)c2)c(=O)c2ccccc12 | 3.2 | -3.8% | 1.2 | ? | -3.0
O=C(CSc1n[nH]c(-c2ccco2)n1)Nc1ccccc1 | · | 16.6% | · | 10.8% | -17.1
C=CCN(CC=C)C(=O)C1CCN(S(=O)(=O)c2ccc(-n3cnnn3)cc2)CC1 | 4.6 | 2.0% | -5.3 | 0.9% | -13.3
CCc1ccc(-n2nc(C)c3c(C)cc(=O)n(CC(=O)Nc4cc(Cl)ccc4OC)c32)cc1 | · | · | · | · | 30.2
O=C(CSc1nc2c([nH]c3ccccc32)c(=O)n1-c1ccccc1)Nc1ccc(Cl)c(Cl)c1 | · | · | · | · | 11.9
COC1C=CO[C@@]2(C)Oc3c(C)c(O)c4c(O)c(c(C=NN5CCN(C)CC5)c(O)c4c3C2=O)NC(=O)/C(C)=C\C=CC(C)C(O)[C@@H](C)C(O)C(C)[C@H](OC(C)=O)C1C (stereo not given in full) | · | 0.953µM* | · | 0.601µM* | ·
COc1cc(-c2nc3ccccn3c2N)ccc1O | -2.5 | 1.0% | -2.1 | 1.65µM* | 21.9
CC(C)(C)NC(=O)C(c1ccncc1)N(C(=O)Cn1nnc(-c2cccs2)n1)C1CCCCC1 (stereo not given) | -6.6 | 9.28µM* | -0.8 | 31.6% | 8.8
O=C1NCCCC1C(=O)N1CCN(C(=O)C2CCCNC2=O)CC1 (stereo not given) | -10.4 | 11.7µM* | 4.0 | -22.0% | ·
O=C(Nc1ccncc1)C1c2ccccc2Oc2ccccc21 | -6.7 | 5.86µM* | -1.8 | · | 28.2
CC(C)Cn1c(N)c(C(=O)COC(=O)Cc2cccc(C(F)(F)F)c2)c(=O)n(C)c1=O | · | 9.28µM* | · | ? | -13.7
CN1Cc2cnnn2-c2ccccc2C1C#N (stereo not given) | · | · | · | · | -63.5*
CC(=O)N/C(N)=N/c1nc2cc([N+](=O)[O-])ccc2o1 | 81.2 | 100.6% | 27.1* | 125.3% | -65.7*
CCC1=Nc2cc(C(=O)N3CCC(C)CC3)ccc2Sc2ccc(C)cc21 | · | · | · | · | -3.0
COc1cccc(CN2CC3(CCN(C)CC3)c3c(n(C)c4cc(OC)ccc34)[C@H]2CO)c1 | · | · | · | · | -14.1
Cc1ccc(CNC(=O)C2CCCN(c3nc4c(C)cc(C)cc4s3)C2)cc1 (stereo not given) | · | · | · | · | 13.9
Cc1cc(C)nc(NS(=O)(=O)c2ccc(NC(=O)c3ccco3)cc2)n1 | 15.8 | 56.1% | 0.4 | 0.0% | 14.3
Cc1ccc(S(=O)(=O)N2CCCCC2)cc1C(=O)Nc1ccccn1 | -8.3 | 3.29µM* | -1.0 | 2.08µM* | 30.9
O=C(NC1CCCC1)C(c1ccccn1)N(C(=O)c1csnn1)c1ccccc1F (stereo not given) | -1.8 | -1.2% | -8.7 | 15.1% | -23.2
O=C(COc1ccc2c3c(c(=O)oc2c1)CCC3)NCCCN1CCCC1=O | 18.7 | 4.5% | -12.8 | ? | -15.4
COc1ccc(NC(C)=O)cc1NC(C)C(=O)Nc1ccc(S(=O)(=O)N2CCCCC2)cc1 (stereo not given) | · | ? | · | ? | 34.6
COc1ccc(C(=O)C(CN2CCCC2)c2ccccc2)cc1 (stereo not given) | 9.2 | 13.1µM* | 24.9* | 3.6% | -94.8*
